Results on two compounds are retold here after PubChem BioAssay (NCATS).

Assay [1] in a line: J3T Cancer Cell Toxicity qHTS against the NCATS CANVASS Library (AID 1347371). The following applies: outcome: dose series up to 46.1 µM. The method in brief: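 Dog glioma J3T, 500 cells/well; cpd 11-pt qHTS; 72 hr, 37C/5% CO2; CellTiterGlo ATP luminescence readout.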
For assay [2], the target named is Nuclear receptor subfamily 1 group I member 3 (Homo sapiens) (UniProt Q14994). As to the kind of experiment: qHTS for Constitutive Androstane Receptor (CAR) Antagonist screened against the NCATS CANVASS Library (AID 1347372).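 Note: cells stimulated with 50 nM CITCO agonist so inhibition reflects antagonism; series mostly up to about 46 µM.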 The method in brief: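 Cells were seeded and left 4hr to attach, then received compound at 11 concentrations and 50 nM CITCO. Following 24hr incubation, fluorescence viability and luciferase luminescence were read sequentially.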

Assay [3] in a line: qHTS for Hypoxia signaling pathway (HIF-1) agonists against the NCATS CANVASS Library (AID 1347375). An excerpt: (§1) Natural products and their derivatives continue to be wellsprings of nascent therapeutic potential. However, many laboratories have limited resources for biological evaluation, leaving their previously isolated or synthesized compounds largely or completely untested. To address this issue, the Canvass library of natural products was assembled (https://tripod.nih.gov/canvass), in collaboration with academic and industry researchers, for quantitative high-throughput screening (qHTS) across a diverse set of cell-based and biochemical assays. The pure (>85% purity by liquid chromatography/mass spectrometry [LC/MS]) Canvass library of 346 natural products were submitted by 45 academic laboratories and companies around the world. We collected pure natural products to circumvent deconvolution and structure elucidation due to time and resource limitations. The library was formatted into 1536-well plates and evaluated in 50 qHTS (in an 11-pnt concentration series) bioassays with broad scope of disease-relevant mechanisms. The resulting data set from 50 different assays was then systematically analyzed to identify overall trends and specific natural products with interesting biological activities. […] The compounds were also tested for auto fluorescence that may interfere with the biological target readout resulting in potential false positives and/or negatives. […]

Assay [4] can be described thus: 10-beta competent E. coli microbial cell viability qHTS against the NCATS CANVASS Library (AID 1347376). Note: series mostly up to about 46 µM. A digest of the protocol: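 Luminescence from BacTiter-Glo ATP detection served as the viability read-out; bacteria (0.2 OD) had been incubated overnight at 37C with pin-transferred compounds at 11 concentrations.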
(Quantitative high-throughput screening tests each substance at several concentrations.)

Assay [5] in a line: DH5-alpha competent E. coli microbial cell viability qHTS against the NCATS CANVASS Library (AID 1347377). The following applies: outcome: dose series up to 46.1 µM. A digest of the protocol: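 Luminescent ATP read-out (BacTiter-Glo, 20 min RT) after overnight 37C culture of DH5-alpha E. coli with compounds; daunomycin control at 0.2 nM–9.2 uM final.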
A short description of assay [6]: qHTS for H2AX Agonists against the NCATS CANVASS Library (AID 1347378). Note: potency is the fitted concentration of half-maximal effect. The method in brief: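 CHO-K1 cells (1000/well, overnight at 37C) exposed to compounds at several concentrations for 3 hr at 37C, 0.76% DMSO final. Lysates read by TR-FRET (phospho-H2AX S139 Eu-cryptate antibody / H2AX-d2 antibody) after 24 hr at room temperature; 665/615 nm ratio.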
A short description of assay [7]: qHTS for Inflammasome Signaling Inhibitors: IL-1-beta AlphaLISA screen against the NCATS CANVASS Library (AID 1347379).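 Note: human THP-1 cells primed with LPS then triggered with ATP.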 The following applies: outcome: dose series up to 57.5 µM. The method in brief: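 THP-1, 1 hr compound pre-incubation, then LPS 250 ng/mL + ATP 1.25 mM (final); 16 hr total with compound; IL-1B AlphaLISA, ex 680/em 615 nm; 11-point qHTS, up to 57.5 uM final.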

Assay [8] can be described thus: qHTS for Antimalaria activity screened against the NCATS CANVASS Library (AID 1347380). Note: potency is the fitted concentration of half-maximal effect; nearly all actives have a fitted effect of over 40% in size. The following applies: P. falciparum Dd2 growth, SYBR Green fluorescence, 72 h. The method in brief: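 SYBR Green fluorescence (ex 485, em 535 nm) read after saponin/Triton lysis and 18 h further incubation; Dd2 asexual blood-stage parasites, 72 h compound exposure, 11-pt concentration series, 2.5% hematocrit, 0.3% parasitemia.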

Assay [9] concerns the target Nuclear receptor subfamily 1 group I member 3 (Homo sapiens) (UniProt Q14994). Kind of assay: qHTS for Constitutive Androstane Receptor (CAR) Agonist screened against the NCATS CANVASS Library (AID 1347373).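 Note: every well also contained 1.5 µM PK11195 alongside the test compound.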 The method in brief:
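Luciferase read-out (ONE-Glo, 30 min RT) of CYP2B6-2.2kb promoter activity in double-stable HepG2-hCAR cells after 24hr compound exposure with 1.5uM PK11195 present; viability measured first by CellTiter-Fluor.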

Assay [10] is described as follows: qHTS for Hypoxia signaling pathway (HIF-1) antagonists against the NCATS CANVASS Library (AID 1347374).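 Note: HRE-bla ME-180 cells stimulated with cobalt chloride to stabilize HIF-1alpha; series mostly up to about 38 µM; nearly all actives have a fitted effect of over 60% in size.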
Description: as §1, with “The pure (>85% purity by liquid chromatography/mass spectrometry [LC/MS]) Canvass library of 346 natural products were submitted by 45 academic laboratories and companies around the world.” left out
HIF-1 antagonist assay protocol: 1. […] The fluorescence intensity was obtained using the EnVision (PerkinElmer, Shelton, CT) plate reader using a 405 nm excitation, and 460 and 530 nm emission filters. […]

Inconclusive results are not listed. The source made the active and inactive calls. Calls come from the whole dose curve; as a rule, active = well fitted curve in the direction sought with a large enough effect; inconclusive = small, poorly fitted or top-dose-only effect, or another doubt; inactive = no such curve, though single readings can be large; an effect the other way counts as inactive or inconclusive.

Chain of Nuclear receptor subfamily 1 group I member 3 (Homo sapiens) (Q14994 whole entry, looked up): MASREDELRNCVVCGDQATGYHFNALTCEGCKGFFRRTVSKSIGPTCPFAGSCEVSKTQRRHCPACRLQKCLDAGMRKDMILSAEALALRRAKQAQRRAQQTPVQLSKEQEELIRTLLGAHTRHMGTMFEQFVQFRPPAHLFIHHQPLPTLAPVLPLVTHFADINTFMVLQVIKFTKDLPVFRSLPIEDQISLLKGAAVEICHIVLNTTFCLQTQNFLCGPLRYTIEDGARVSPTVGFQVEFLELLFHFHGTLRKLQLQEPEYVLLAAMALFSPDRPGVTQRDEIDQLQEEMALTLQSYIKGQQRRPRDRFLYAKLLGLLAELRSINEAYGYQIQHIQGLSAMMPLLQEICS

For the compound `O=c1cc(-c2ccccc2)oc2c(O)c(O)ccc12`, the compound was called inactive in [1], in assay [2], in [3], in assay [4], in assay [5] and in [7]. The Potency in assay [6] is 34400 nM (active); in assay [8] it was 6.7 nM (active).

As for `O=C(O)c1cc(O)c(O)c(O)c1`, the outcome in assay [1], in assay [2], in assay [9], in assay [10], in [3] and in [4] was inactive. The outcome in assay [5] and in assay [7] was inactive. For the same compound, the Potency result in [6] is “inactive”. For the same compound, the Potency in assay [8] was 5.3 nM (active).
